In ChEMBL document CHEMBL1961873, “Compounds: GSK PKIS; Assays: Nanosyn kinase panel” (2012):

How the values were obtained:
[1] = target: Serine/threonine-protein kinase pim-2 (Homo sapiens) (UniProt Q9P1W9); conditions: at 1 µM;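 also: each value is a mean of the inhibition measurements against the kinase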
[2] = target: Serine/threonine-protein kinase pim-3 (Homo sapiens) (UniProt Q86V86); conditions: at 0.1 µM
[3] = target: Serine/threonine-protein kinase pim-3 (Homo sapiens) (UniProt Q86V86); conditions: at 1 µM
[4] = target: T1, MAP kinase-activated protein kinase 5 (Homo sapiens) (UniProt Q8IW41); conditions: at 0.1 µM
T1 sequence (whole entry): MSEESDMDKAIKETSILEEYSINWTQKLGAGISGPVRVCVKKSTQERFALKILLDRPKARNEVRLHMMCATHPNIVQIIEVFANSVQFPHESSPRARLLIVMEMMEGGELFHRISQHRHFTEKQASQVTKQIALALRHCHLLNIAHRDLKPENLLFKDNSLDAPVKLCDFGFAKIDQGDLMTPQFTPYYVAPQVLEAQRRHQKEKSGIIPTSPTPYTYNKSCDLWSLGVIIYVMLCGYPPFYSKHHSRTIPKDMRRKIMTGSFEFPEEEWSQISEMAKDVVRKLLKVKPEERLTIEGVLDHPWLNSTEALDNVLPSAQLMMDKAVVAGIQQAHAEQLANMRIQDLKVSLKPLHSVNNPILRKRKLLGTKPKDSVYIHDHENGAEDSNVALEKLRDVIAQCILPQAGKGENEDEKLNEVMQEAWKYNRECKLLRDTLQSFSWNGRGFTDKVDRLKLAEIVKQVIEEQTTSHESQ

[5] = target: T1, MAP kinase-activated protein kinase 5 (Homo sapiens); conditions: at 1 µM
[6] = target: Serine/threonine-protein kinase SIK1 (Homo sapiens) (UniProt P57059); conditions: at 0.1 µM
[7] = target: Serine/threonine-protein kinase SIK1 (Homo sapiens) (UniProt P57059); conditions: at 1 µM
[8] = target: Serine/threonine-protein kinase SIK2 (Homo sapiens) (UniProt Q9H0K1); conditions: at 0.1 µM
[9] = target: Serine/threonine-protein kinase SIK2 (Homo sapiens) (UniProt Q9H0K1); conditions: at 1 µM
[10] = target: T2, Serine/threonine-protein kinase TBK1 (Homo sapiens) (UniProt Q9UHD2); conditions: at 0.1 µM;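 also: values are the mean TBK1 inhibition, taken from the GSK PKIS screening data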
T2 sequence (whole entry): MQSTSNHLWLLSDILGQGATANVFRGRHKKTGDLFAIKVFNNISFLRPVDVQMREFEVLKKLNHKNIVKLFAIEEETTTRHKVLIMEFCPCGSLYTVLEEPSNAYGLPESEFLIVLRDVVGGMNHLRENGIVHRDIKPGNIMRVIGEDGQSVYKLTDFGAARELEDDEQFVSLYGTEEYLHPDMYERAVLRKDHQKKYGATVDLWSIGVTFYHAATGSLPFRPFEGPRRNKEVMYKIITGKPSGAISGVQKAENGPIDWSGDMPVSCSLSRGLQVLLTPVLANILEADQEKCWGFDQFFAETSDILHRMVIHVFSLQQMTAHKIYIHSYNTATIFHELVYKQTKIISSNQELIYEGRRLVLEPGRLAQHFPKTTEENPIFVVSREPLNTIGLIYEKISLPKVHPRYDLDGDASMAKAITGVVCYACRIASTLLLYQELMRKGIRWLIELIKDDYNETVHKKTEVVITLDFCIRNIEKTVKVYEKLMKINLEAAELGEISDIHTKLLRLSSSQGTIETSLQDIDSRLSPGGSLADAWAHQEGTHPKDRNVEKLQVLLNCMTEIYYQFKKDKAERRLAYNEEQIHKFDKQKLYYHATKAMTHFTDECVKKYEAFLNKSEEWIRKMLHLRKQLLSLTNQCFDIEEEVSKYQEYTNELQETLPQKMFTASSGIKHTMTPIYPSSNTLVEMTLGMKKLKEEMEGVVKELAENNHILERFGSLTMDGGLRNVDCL

Serine/threonine-protein kinase SIK2 (Homo sapiens), sequence (Q9H0K1 whole entry, looked up): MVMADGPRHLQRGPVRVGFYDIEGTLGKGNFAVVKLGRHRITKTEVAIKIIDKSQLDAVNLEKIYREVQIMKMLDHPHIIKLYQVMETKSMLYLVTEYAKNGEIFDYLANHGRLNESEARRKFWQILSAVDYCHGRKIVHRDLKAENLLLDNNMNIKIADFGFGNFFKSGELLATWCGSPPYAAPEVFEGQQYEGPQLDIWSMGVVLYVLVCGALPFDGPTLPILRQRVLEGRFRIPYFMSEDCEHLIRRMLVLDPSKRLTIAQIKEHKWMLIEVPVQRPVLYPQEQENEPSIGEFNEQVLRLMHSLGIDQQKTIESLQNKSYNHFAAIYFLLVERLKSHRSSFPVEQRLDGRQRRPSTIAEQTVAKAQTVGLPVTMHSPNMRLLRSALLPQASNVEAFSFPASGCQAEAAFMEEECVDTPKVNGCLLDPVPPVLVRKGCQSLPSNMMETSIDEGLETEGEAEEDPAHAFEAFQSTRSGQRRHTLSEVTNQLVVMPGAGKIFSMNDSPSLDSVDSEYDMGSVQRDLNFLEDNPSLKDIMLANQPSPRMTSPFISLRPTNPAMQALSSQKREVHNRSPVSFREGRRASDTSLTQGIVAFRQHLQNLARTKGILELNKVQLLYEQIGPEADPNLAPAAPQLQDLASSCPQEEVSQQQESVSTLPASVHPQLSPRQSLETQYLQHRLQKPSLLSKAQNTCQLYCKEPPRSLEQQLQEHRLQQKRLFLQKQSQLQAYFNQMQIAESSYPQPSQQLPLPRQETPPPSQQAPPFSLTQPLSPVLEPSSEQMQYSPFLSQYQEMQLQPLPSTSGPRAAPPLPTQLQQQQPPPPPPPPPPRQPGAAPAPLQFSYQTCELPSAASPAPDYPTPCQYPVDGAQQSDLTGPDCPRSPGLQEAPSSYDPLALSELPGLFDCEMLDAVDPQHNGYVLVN
Serine/threonine-protein kinase SIK1 (Homo sapiens), sequence (P57059 whole entry): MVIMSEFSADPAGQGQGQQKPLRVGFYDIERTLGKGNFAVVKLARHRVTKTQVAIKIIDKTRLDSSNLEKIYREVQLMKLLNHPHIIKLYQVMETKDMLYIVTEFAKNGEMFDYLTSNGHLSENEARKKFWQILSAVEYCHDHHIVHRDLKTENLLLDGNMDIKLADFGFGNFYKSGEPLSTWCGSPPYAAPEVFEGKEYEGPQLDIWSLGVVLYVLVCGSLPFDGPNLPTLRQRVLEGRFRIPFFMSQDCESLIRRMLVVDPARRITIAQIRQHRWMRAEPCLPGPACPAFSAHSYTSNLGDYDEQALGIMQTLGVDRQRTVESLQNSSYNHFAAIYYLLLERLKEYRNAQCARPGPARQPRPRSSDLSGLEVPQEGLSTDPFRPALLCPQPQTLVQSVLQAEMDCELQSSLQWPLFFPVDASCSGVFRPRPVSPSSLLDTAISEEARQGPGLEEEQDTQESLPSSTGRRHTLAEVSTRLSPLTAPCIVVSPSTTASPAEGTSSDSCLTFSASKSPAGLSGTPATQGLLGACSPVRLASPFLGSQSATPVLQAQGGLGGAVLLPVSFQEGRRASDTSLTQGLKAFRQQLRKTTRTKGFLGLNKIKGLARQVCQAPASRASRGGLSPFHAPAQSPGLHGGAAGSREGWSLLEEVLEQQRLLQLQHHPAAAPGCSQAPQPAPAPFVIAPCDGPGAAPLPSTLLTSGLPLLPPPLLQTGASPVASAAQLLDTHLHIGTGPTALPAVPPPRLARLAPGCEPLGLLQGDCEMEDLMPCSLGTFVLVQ
Serine/threonine-protein kinase pim-2 (Homo sapiens), sequence (Q9P1W9 whole entry, looked up): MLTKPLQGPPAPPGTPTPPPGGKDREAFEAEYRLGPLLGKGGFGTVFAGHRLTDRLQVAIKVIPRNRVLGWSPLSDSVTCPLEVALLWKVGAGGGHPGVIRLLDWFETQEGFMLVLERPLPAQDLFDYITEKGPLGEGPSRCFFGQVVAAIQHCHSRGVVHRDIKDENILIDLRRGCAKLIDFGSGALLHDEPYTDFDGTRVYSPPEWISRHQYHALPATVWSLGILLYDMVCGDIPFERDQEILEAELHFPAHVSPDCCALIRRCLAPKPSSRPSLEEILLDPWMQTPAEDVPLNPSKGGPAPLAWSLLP

SMILES	inhibition [1] [%]	inhibition [2] [%]	inhibition [3] [%]	inhibition [4] [%]	inhibition [5] [%]	inhibition [6] [%]	inhibition [7] [%]	inhibition [8] [%]	inhibition [9] [%]	inhibition [10] [%]
c1ccc(-c2nc3n(c2-c2ccc4c(c2)OCO4)CCC3)nc1	0.83	0.35	1.07	0.81	0.42	2.02	4.54	0.11	3.1	1
COc1ccc(CNC(=O)c2ccc(-c3cc(-c4nnc(C)o4)ccc3C)cc2)cc1	3.03	4.73	8.32	2.76	5.41	1.54	2.92	6.86	6.77	2.25
CS(=O)(=O)CCNCc1coc(-c2ccc3ncnc(Nc4ccc(OCc5ccccc5)cc4)c3c2)c1	0.48	1.2	3.43	1.41	1.21	1.7	8.27	-0.18	5.7	2.64
COc1cccc(-n2ncc3c(N/N=C/c4ccc(F)cc4)ncnc32)c1	0.1	0.77	0.03	1.85	2.88	9.59	14	6.43	13.7	2.42
CCCN(CCS(C)(=O)=O)Cc1ccc(-c2ccc3ncnc(Nc4ccc(OCc5cccc(F)c5)c(Cl)c4)c3c2)o1	0.55	0.79	1.71	0.4	0.36	5.69	6.39	4.14	7.64	2.46
COc1ccc2[nH]c3c4[nH]c5ccc(OC)cc5c4c4c(c3c2c1)C(=O)NC4=O	68.3	66.7	82.7	2.48	8.8	26.9	77.2	56.4	78.2	10.9
CC(C)COC(=O)c1ccc2c(c1)/C(=C/Nc1ccc(S(N)(=O)=O)cc1)C(=O)N2	5.85	8.76	48.8	-0.6	1.18	2.01	72.2	4.76	39.7	38.1
Cc1cccc2c1NC(=O)/C2=N\Nc1ccc(S(N)(=O)=O)cc1	0.28	-0.05	-2.33	0.84	-0.06	6.76	2.58	7.86	2.38	2.84
COc1cc2ncn(-c3cc(OCc4ccccc4C(F)(F)F)c(C(=O)N(C)C)s3)c2cc1OC	0.27	-0.34	0.56	0.07	0.04	2.6	15.2	4.39	9.54	2.13
Cc1cccc(Nc2ncc(-c3ccccc3)o2)c1	0.42	-0.05	1.97	1.69	0.97	3.47	12.8	-1.34	9.41	2.6
COc1ccc(-c2nn3ncccc3c2-c2ccnc(Nc3ccc4c(c3)OCCO4)n2)cc1	1.11	0.26	2.15	0.05	-0.76	1.35	12.5	-0.55	6.1	-0.73
Fc1ccc(-c2nn3ncccc3c2-c2ccnc(Nc3ccc4c(c3)OCCO4)n2)cc1	-0.97	-2.21	-3.73	0.63	0.49	10.5	38.4	18.8	44.6	5.89
O=C(O[C@H]1CN[C@H](C#Cc2cc3ncnc(Nc4ccc(Cc5ccccc5)cc4)c3s2)C1)N1CCOCC1	1.06	1.54	3.8	0.58	-0.05	0.92	-0.23	-0.21	-0.83	-0.27
CCn1cc(-c2ccnc3[nH]ccc23)c(-c2cccc(NC(=O)Nc3ccc(OCc4ccccc4)cc3)c2)n1	0.13	-0.81	-1.13	-0.44	-0.98	1.1	3.35	-4.91	-0.71	-0.45
COc1ccc(-c2cc3c(N)ncnc3o2)cc1	2.23	1.44	6.86	-0.43	-0.51	-3.64	12	5.43	7.33	0.41
COC(=O)c1sc(-n2cnc3cc(OC)c(OC)cc32)cc1OCc1ccccc1C(F)(F)F	-0.34	-1.72	-2.84	2.02	-0.15	6.13	24.6	5.85	15.2	3.44
CCn1c(-c2nonc2N)nc2ccccc21	1.82	-0.8	10.7	0.58	-0.74	7.25	7.65	9.3	1.28	3.25

SMILES	inhibition [1] [%]	inhibition [2] [%]	inhibition [3] [%]	inhibition [4] [%]	inhibition [5] [%]	inhibition [6] [%]	inhibition [7] [%]	inhibition [8] [%]	inhibition [9] [%]	inhibition [10] [%]
COc1cc(/C=N/Nc2ncnc3[nH]ncc23)ccc1O	4.24	2.9	21.5	1.2	2.2	2.8	26.7	8.34	33.1	4.18
CC(C)(CO)CNC(=O)c1ccc2c(c1)/C(=N/Nc1ccc(S(N)(=O)=O)cc1)C(=O)N2	4.28	1.57	14.2	-0.02	-0.16	3.06	27.7	-1.9	36	21.7
CCOc1ccc2c(-c3ccnc(Nc4cccc(C(F)(F)F)c4)n3)cnn2n1	-0.33	-1.1	-1.96	0.3	-0.41	2.46	3.82	2.86	3.43	2.13
NS(=O)(=O)c1ccc(N/N=C2\C(=O)Nc3ccc4ncccc4c32)cc1	9.88	1.09	12.5	1.52	8.94	2.74	31.3	-0.54	31.6	7.16
COc1cccc(-c2c[nH]c3c(N/N=C/c4ccncc4)ncnc23)c1	1.1	0.71	2.78	0.16	-1.66	10.7	48.9	28.6	67.4	3.26
CS(=O)(=O)CCNCc1ccc(-c2ccc3ncnc(Nc4ccc(OCc5ccccc5)c(C(F)(F)F)c4)c3c2)o1	1.13	-1.28	-0.2	1.1	1.66	4.5	6.16	4.8	2.29	0.23
Fc1cccc(COc2ccc(Nc3ncnc4sc(-c5ccco5)cc34)cc2Cl)c1	0.73	-1.54	-0.36	0.95	1.47	2.24	9.68	3.95	5.81	0.55
CCn1c(-c2nonc2N)nc2cnc(Oc3cccc(NC(=O)c4ccc(N(C)C)cc4)c3)cc21	1.39	-0.12	1.67	0.33	-1.26	1.57	2.47	4.79	4.74	0.53
FC(F)(F)c1cccc(-c2nn3ncccc3c2-c2ccnc(Nc3ccc4c(c3)OCCO4)n2)c1	0.66	-1.58	-2.3	0.49	-0.29	3.06	6.62	3.42	6.02	0.3
CCn1c(-c2nonc2N)nc2c(C#CC(C)(C)O)nc(OC[C@H](N)c3ccccc3)cc21	3.44	0.83	4.27	0.68	1.6	3.53	7.29	1.31	-1.51	3.75
CCCN1CCC(c2ccc(Nc3nc(Nc4cc(F)ccc4C(N)=O)c4cc[nH]c4n3)c(OC)c2)CC1	13.3	8.07	49.4	6.44	40.9	10.1	14.7	10.9	11.7	0.75
COc1cc(N2CCN(C(C)C)CC2)ccc1Nc1nc(Nc2ccc(F)cc2C(N)=O)c2cc[nH]c2n1	1.98	1.69	19.9	1.95	16	7.46	14.3	3.18	8.56	3.02
CCN(CC)S(=O)(=O)c1ccc(OC)c(Nc2ncc(-c3ccccc3)o2)c1	0.18	2.06	3.12	0.51	0.24	1.24	6.72	3.3	2.83	1.32
c1ccc(COc2ccc(Nc3ncnc4ccc(-c5ccco5)cc34)cc2)cc1	1.2	-0.14	0.8	0.38	0.36	1.4	7.46	-3.82	1.35	-0.27
CN(C)CCOc1ccc(-c2nc(-c3ccncc3)c(-c3ccc4c(c3)CC/C4=N\O)[nH]2)cc1	0.05	-0.36	2.58	1.42	1.59	2.53	3.64	6.15	2.63	1.69
Fc1ccc(-c2cc(-c3c[nH]nc3-c3ccccn3)ccn2)cc1	-1.45	-0.42	1.85	2.19	4.27	3.49	8.52	7.67	8	0.43
CNC(=O)c1cccc(C#Cc2cncnc2Nc2ccc(OCc3cccc(F)c3)c(Cl)c2)c1	-1.75	0.69	2.29	0.27	1.49	2.11	3.26	-1.57	-1.75	-0.71
